Laboratory results from the supplement of paper PMC6555819.

The sequences below were run on VDR homodimer (NR concentration 270 nM) (assay: PBM binding z-score (relative to random genomic background probes); higher = stronger binding; sequences stand for … in GC…GCGATTGACAGCGTAGAATGAAGG).
Method in brief: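 The probes on custom Agilent 4×180K protein-binding microarrays were double-stranded, with 34-nt variable regions bearing direct-repeat seeds, single-nucleotide variants, half-site ablations and random human genomic background sequences. Incubation lasted 1 h with ligand-free nuclear receptor dimers in PBS pH 7.4, 2% milk, 0.02% Triton X-100, 1 mM DTT, 0.2 mg/mL BSA and 0.4 mg/ml salmon testes DNA. Antibodies against each partner (one per run) detected bound dimers, and fluorescence scans were regression-normalized. Binding z-scores take the random background probes as reference.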
For ACTCGGAGTACAAAGGTCAGAGCTACGCCAGTGA, the PBM binding z-score was 1.63. GCTCGCAGGACAAGGTCAGAGCTTTGTCCGTAGA showed a PBM binding z-score of -0.354. With ATCGAAAGGTCGAAGGTGAGTATCCCCACCCGAA the PBM binding z-score was 0.132. GTACCAAGGTGAATAGGTCGTTGAGGAGTAGGCG showed a PBM binding z-score of 0.676. CCTACTGGGCCAAAAAGGTCATTGGTGCCGATAA showed a PBM binding z-score of 2.89. ACTATTAGTTGAGACGAGGGGAACCGATAGGTTG gave a PBM binding z-score of 0.00117. With TCAGACAGGTGAAGGTAACTTAGGTACGCAGTCG the PBM binding z-score was 0.508. GCCAGCAGGCCATTTGGGTCACTCAATGACGGGC gave a PBM binding z-score of 0.49. Work on GCTATTAGTTGAAAGGGCAACTGAATGATTCTCG yielded a PBM binding z-score of 0.256. Sequence TAGCCTAGGTCAAATCGGGCCAGTATACGCTATA has a PBM binding z-score of 0.378. Sequence CAAACTAGGTCATCGGAAGGTCAAAGTCCGCATG has a PBM binding z-score of 3.67. Sequence GGAACTAGGGCATTCGAGTTGATAGCATGGCGAT has a PBM binding z-score of 0.769. In the case of TCTTGAAGATCAACAGGAGGTTAAGAAAGATCGA, the PBM binding z-score is reported as -0.404. ACAGACAGGTGAGTGAAGGTATCTCAGCTGGACG gave a PBM binding z-score of -0.981. Work on CAAACTAGGTCAAGCTCAAAGTCGGTTTGTGCCA yielded a PBM binding z-score of 0.374. With AATACAGGGTCATCGTAGCCCAGAGTACGCACAG the PBM binding z-score was 3.87. With CCTGCTAGGTCATGGTAAGCTAATCTACAGTATG the PBM binding z-score was -0.214. GCTAGCAGGCCATTTGGGTCACTCAGTGACGGGC was tested, and the PBM binding z-score was 0.166. With TCAGACAGGTGAAGATAACTCAGGTACGCAGTCG the PBM binding z-score was 0.623. Sequence CCAGACAGGTGAGAAGGTAACTTAGCCTCGATTA has a PBM binding z-score of 0.118. With TAGCCTAGGTCATGCGGTCCAGTATAGTGTCGGC the PBM binding z-score was 1.54. With ACTAGTTGGTCAGCGGAGGTCACACACAATTCGG the PBM binding z-score was 3.02. For TGAATGAGGTTAAAGATCACGGAACGTGGCGTCG, the PBM binding z-score was 0.625. TATACAGGGTCAAAGGCCAGGGTACGAATGTCGA gave a PBM binding z-score of 3.31. CCTTACGGGACACGAGGTTATAGCACGACGAGCG showed a PBM binding z-score of 0.544. CTACCAAGGTGAACAAGGTCGTTGAATACTATTC was tested, and the PBM binding z-score was 2.1. For CCGACTGGGACAAGGTTACCATAACGCACAGCCA, the PBM binding z-score was -0.0253. With CCTAGTTGGTCAAGTTCACACACGCTATAGGTAC the PBM binding z-score was 5.29. In the case of ATTAGCAGGCCAAGTTTGGGTCACTCAAACAAAG, the PBM binding z-score is reported as 0.34. In the case of GATACAGGGTCACGGCCAGAGTACGCGTATTGAT, the PBM binding z-score is reported as 3.26. Sequence GCTAGCAGGCCATTTGGGTCGCTCAATGACGGGC has a PBM binding z-score of -0.635. With TCTAGCAGGCCAGAGGCTCACTCAAGAGGTACGG the PBM binding z-score was -1.07. In the case of ATCGAAAGGTCGAAGCTGAGTATACCCACCCGAA, the PBM binding z-score is reported as 0.746. Work on CATTCAGGGTCAGCTAGGCCAGAGTAGGGACGGC yielded a PBM binding z-score of 1.42. Work on TTTGCTAGGTCAGTTGGTCAGCTAACGAGCTGCC yielded a PBM binding z-score of -0.505. Work on ACAGACAGGTGCTGAAGGTAACTCAGGCTATCAT yielded a PBM binding z-score of -0.984. AGAAGGAGGTTAAGATCAGGGAAACAGAATACAT showed a PBM binding z-score of 0.91. With AGAATGAGGTTAAGATCAGGCAAACAGAATACAT the PBM binding z-score was 0.247. With CCTACTGGGCCAACGTCATTGATCAGTCAAAGCA the PBM binding z-score was -0.545. In the case of GCTAGCAGGCCGTTTGGGTCACTCAATGACGGGC, the PBM binding z-score is reported as 0.089.
